# High-throughput results (PubChem BioAssay)
# This excerpt belongs to a sample that is enriched for hits.
# TDP1 cell CPT = qHTS for Inhibitors of human tyrosyl-DNA phosphodiesterase 1 (TDP1): qHTS in cells in presence of CPT. 12% of 420,000 active. AID 686979, 2013. Potency, µM (top dose mostly 46.2 µM), for the others: top-dose activity change, negative = growth inhibition, actives largely listed as inhibitors. chicken DT40 Tdp1-/-;hTDP1 cells + 20 nM CPT, ATP luminescence, 48 h; also: potency is read from the fitted curve at half-maximal effect; nearly all actives have a fitted effect of over 55% in size
#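 Chicken DT40 Tdp1-/- cells stably complemented with human TDP1 were seeded at 400 cells/well in medium containing 20 nM camptothecin, exposed to pin-transferred compounds, and grown at 37 °C for at least 48 hr. Viability was read as ATP luminescence.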
# 12-LOX inh = Primary qHTS assay for inhibitors of human arachidonate 12S-lipoxygenase (ALOX12): Round 2 | purified 12hLO, xylenol orange hydroperoxide absorbance | Potency, µM (top dose mostly 108 µM), inactives show at the top dose activity change, negative = inhibition, actives largely listed as inhibitors | 1.1% of 580,000 active | AID 1671190, 2021; also: potency is read from the fitted curve at half-maximal effect
# Target sequence (P18054 whole entry, looked up): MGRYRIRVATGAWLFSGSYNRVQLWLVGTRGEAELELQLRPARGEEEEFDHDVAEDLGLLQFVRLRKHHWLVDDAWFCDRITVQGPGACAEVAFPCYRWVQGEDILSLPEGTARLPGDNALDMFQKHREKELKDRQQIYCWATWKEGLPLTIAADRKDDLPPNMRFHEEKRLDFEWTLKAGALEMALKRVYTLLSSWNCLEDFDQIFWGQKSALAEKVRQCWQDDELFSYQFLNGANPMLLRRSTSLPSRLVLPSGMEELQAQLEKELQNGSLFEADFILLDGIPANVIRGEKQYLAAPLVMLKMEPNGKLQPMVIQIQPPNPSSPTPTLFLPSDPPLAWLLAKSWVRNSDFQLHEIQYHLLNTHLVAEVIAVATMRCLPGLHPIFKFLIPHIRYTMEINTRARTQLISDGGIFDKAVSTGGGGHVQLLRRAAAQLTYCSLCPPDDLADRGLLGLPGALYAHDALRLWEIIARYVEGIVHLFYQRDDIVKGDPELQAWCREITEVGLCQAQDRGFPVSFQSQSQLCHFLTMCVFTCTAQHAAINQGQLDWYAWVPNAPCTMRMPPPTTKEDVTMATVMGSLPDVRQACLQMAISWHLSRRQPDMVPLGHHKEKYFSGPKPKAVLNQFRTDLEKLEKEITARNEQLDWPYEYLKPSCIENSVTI
#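 Hydroperoxide product was detected by ferrous iron/xylenol orange as the 573 to 405 nm absorbance ratio. Arachidonic acid at 40 uM (final) was turned over for 30 min at room temperature by 150 nM human 12hLO, pH 7.0 Hepes buffer, after 15 min compound preincubation.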
# HT1080NT lethal = qHTS for induction of synthetic lethality in tumor cells producing 2HG: qHTS for the HT-1080-NT fibrosarcoma cell line; 1.6% of 360,000 active; AID 686970, 2013; HT-1080-NT fibrosarcoma viability, CellTiter-Glo ATP luminescence, 48 h; Potency, µM (highest dose often 46.1 µM), without a hit: at the top dose activity, negative = less viability, actives largely listed as cytotoxic;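 also: NT is the 2HG producing partner of a matched IDH1 knockdown line; potency is read from the fitted curve at half-maximal effect; 0% = DMSO-treated cells and -100% = media-only wells without cells; nearly all actives have a fitted effect of over 55% in size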
#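 HT-1080-NT; 750 cells/well; 5% FBS RPMI; 48 h compound, 37 degrees C; CellTiter-Glo luminescence; curve fitting and curve-class assignment.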
# TDP1 cell noCPT = qHTS for Inhibitors of human tyrosyl-DNA phosphodiesterase 1 (TDP1): qHTS in cells in absence of CPT; DT40 Tdp1-/- hTDP1 cells, no CPT, ATP luminescence, 48 h; Potency, µM (doses to about 46.2 µM), without a hit: top-dose activity change, negative = growth inhibition, most hits filed as inhibitors; 15% of 420,000 active; AID 686978, 2013; also: potency is read from the fitted curve at half-maximal effect; nearly all actives have a fitted effect of over 55% in size
#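 No-CPT arm: Tdp1-/-;hTDP1 DT40 cells (400/well) plus compounds, incubated ≥48 hr at 37 °C. Readout CellTiter-Glo luminescence.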
# IL-1B inflam inh = qHTS for Inhibitors of Inflammasome Signaling: IL-1-beta AlphaLISA Primary Screen; THP-1 LPS/ATP IL-1B secretion, AlphaLISA, 16 h; active compounds read low; activity change, % at 57.5 µM; 4.7% of 360,000 active; AID 743279, 2014; in the data active = activity change below about -50%; inconclusive = mostly about -30% to -49%
#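 THP-1 cells pretreated 1 hr with compounds (up to 57.5 uM final), then stimulated with LPS (250 ng/mL final) plus ATP (1.25 mM final); secreted IL-1B measured by AlphaLISA after 16 hr, decreased signal indicating inhibition.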
# HT1080 IDH1KD tx = qHTS for induction of synthetic lethality in tumor cells producing 2HG: qHTS for the HT-1080-IDH1KD cell line; HT-1080 IDH1 knockdown viability, ATP luminescence, 48 h; Potency, µM (doses to about 46.1 µM), for the others: at the top dose activity, negative = toxicity, most hits filed as cytotoxic; 2% of 360,000 active; AID 686971, 2013;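 also: potency is read from the fitted curve at half-maximal effect; 0% = DMSO wells and -100% = cell-free medium wells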
#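 IDH1KD HT-1080 cells, 750/well, RPMI + 5% FBS; compound pinned after 2 h settling; 48 h, 37 °C; CellTiter-Glo luminescence; % activity normalised to DMSO and no-cell wells; curves fitted, classed by r2 and efficacy.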
# Starred values were filed as active, the others as inactive; ? = inconclusive; / = no result given; [ ] = remark or other dose. Unless noted, calls follow the shape of the dose curve; as a rule, active = well fitted curve in the direction sought with a large enough effect; inconclusive = small, poorly fitted or top-dose-only effect, or another doubt; inactive = no such curve, though single readings can be large; an effect the other way counts as inactive or inconclusive. Unless noted, % is scaled to controls: 0 for no effect and ±100 for the full control effect.
SMILES,TDP1 cell CPT,12-LOX inh,HT1080NT lethal,TDP1 cell noCPT,IL-1B inflam inh,HT1080 IDH1KD tx
CN(C)C(=O)c1ccc(Nc2ncnc3sc4c(c23)CCCCC4)cc1,?,-1%,?,23µM*,-12,-25%
Cc1ccc(NC(=O)N2CC(C(=O)N(C)C)C3(CCOCC3)C2)cc1C (configuration not stated),/,67%,/,/,/,/
O=C(O)c1ccc(Nc2nc(-c3ccc(Cl)cc3)cs2)cc1O,/,10µM*,/,/,/,/
COC(=O)c1ccc(OC)c(NC(=O)N2CCc3[nH]cnc3C2c2cccc(F)c2F)c1 (configuration not stated),/,7%,/,/,/,/
CC1(C(=O)NCc2cccc(C(F)(F)F)c2)CCN1C1Cc2ccccc2C1 (configuration not stated),?,0%,?,21µM*,12,?
COCCNc1nc(NCCOc2ccccc2)c2sc(-c3ccccc3)cc2n1,16µM*,?,15µM*,15µM*,-107*,23µM*
COc1ccc(CCC(=O)N2C[C@@H](Oc3ccccc3)C[C@@H]2C(=O)N2CCOCC2)cc1,/,2%,/,/,/,/
Cc1ccc(S(=O)(=O)Nc2ccc(O)c(Sc3ncn[nH]3)c2)cc1,14%,?,14%,3%,7,4%
Cc1cc(Br)c(NC(=O)c2c(-c3c(Cl)cccc3Cl)noc2C)c(Br)c1,21µM*,3%,8%,?,30,-6%
Cc1nnc(NC(=O)CSc2cn(CCNC(=O)c3ccccc3)c3ccccc23)s1,-23%,-2%,0%,?,-11,-1%
COc1ccc(C(=O)Nc2ccc(S(=O)(=O)N3CCc4ccccc43)cc2)cc1,26µM*,3%,-3%,23µM*,-23,?
CCN(c1ccccc1)S(=O)(=O)c1c(-c2ccc(C)cc2)csc1C(=O)OC,18µM*,2%,/,15µM*,/,/
O=C(CCc1ccccc1)N1CCCN(c2cc(-c3ccc(Cl)cc3)[nH]n2)CC1,/,29%,/,/,/,/
CC1NC(=O)c2ccccc2-n2c1nc1ccc(F)cc1c2=O (configuration not stated),/,1%,/,/,/,/
COC(=O)[C@@H](NC(=O)N(C1CCCCC1)C1CCCCC1)C(C)C,11µM*,11%,1%,13µM*,-5,12%
CCN(CC)C(=O)CC(c1ccc2c(c1)OCO2)c1c(O)cc(OC)cc1OC (configuration not stated),?,?,12%,-29%,3,10%
O=S(=O)(NC[C@H]1O[C@@H](CO)[C@@H](O)[C@H]1N1CCOCC1)c1ccccc1,/,-2%[176 µM],/,/,/,/
COc1ccc(/C=C/C(=O)c2ccc[nH]2)c(OC)c1OC,0%,0%,11%,?,-29,11%
CS(=O)(=O)N(CC(=O)NCc1ccc2c(c1)OCO2)Cc1ccccc1,29µM*,-8%,-13%,21µM*,-5,-7%
CC(=O)c1cccc(Nc2nc3ccccc3nc2NS(=O)(=O)c2ccc(C)c(C)c2)c1,/,1%,/,/,/,/
COCCN1C(=O)N[C@@H](CCc2ccccc2)C(C(C)=O)=C1C,-15%,/,3%,?,34,0%
O=C(CCN1CCOCC1)c1ccc(Cl)cc1,2.9µM*,-21%,-12%,2.6µM*,-24,-4%
O=C(c1cc(=O)c2cc(Cl)ccc2o1)N1CCN(C(=O)C2CC2)CC1,/,-25%,/,/,/,/
CC1CC(C)CN(C(=O)c2ccc(S(=O)(=O)N3CC(C)CC(C)C3)cc2)C1 (configuration not stated),23µM*,-6%,-12%,18µM*,-77*,-1%
CC(=O)C1=C(O)C(=O)N(c2nccs2)C1c1ccccc1 (configuration not stated),-24%,8.9µM*,-2%,-25%,13,-5%
SMILES,TDP1 cell CPT,12-LOX inh,HT1080NT lethal,TDP1 cell noCPT,IL-1B inflam inh,HT1080 IDH1KD tx
COCC(=O)NC[C@H]1CCN(Cc2ccccn2)C[C@H]1N(C)C,/,121%,/,/,/,/
CCOc1ccc2c(=O)c(Oc3ccc(C(=O)OC)cc3)c(C(F)(F)F)oc2c1,/,44%,/,/,/,/
CCCC(=O)N1CCc2cc(S(=O)(=O)NC(C)c3ccccc3)ccc2C1 (configuration not stated),/,42%,/,/,/,/
CCCCc1ccc(NC(=S)NCc2cccc(OC)c2)cc1,?,?,-10%,?,-79*,-16%
O=C(CSC1=NCCS1)c1ccc(Cl)cc1,?,-10%,-24%,?,-26,-21%
CCOc1ccc(-c2ccc(SCc3ccccn3)nn2)cc1,?,-7%,-11%,23µM*,-12,-18%
CC1CCc2c(sc(NC(=O)CN3CCNC(=O)C3)c2C#N)C1 (configuration not stated),/,-8%,/,/,/,/
Cc1ccc(/C=C2\S/C(=N/S(=O)(=O)c3cccs3)NC2=O)cc1,2%,28µM*,22%,11%,22,0%
O=C(NCC1(c2ccccc2)CCCC1)c1ccco1,-65%,-29%,25%,15µM*,-4,18%
COc1ccc2cc(C3CC(c4cccs4)=NN3S(C)(=O)=O)c(Cl)nc2c1 (configuration not stated),16µM*,-8%,-1%,?,-17,-2%
Cc1cccc2c(C(=O)Nc3ccc(C(=O)N(C)C)cc3)cc(C3CC3)nc12,/,21%,/,/,/,/
Cc1oc(C(O)c2ccccc2)nc1C(=O)Nc1ccccc1 (configuration not stated),/,3%[176 µM],/,/,/,/
Cn1c(SCc2cc(=O)c3cc(Cl)ccc3[nH]2)nnc1-c1ccccc1,13µM*,-27%,/,21µM*,/,/
N#Cc1nc(COc2ccccc2)oc1NCCCN1CCOCC1,/,-10%,/,/,/,/
